Results reported in the supplement of paper PMC3334620.
The full ranking holds about 33,000 sequences; the median of “E-score (-0.5 to 0.5)” is about -0.04, and the highest 2% start at about 0.36. The sample as a whole holds a higher share of the highest values than the screen did.

What follows are sequences tested against T1, Hmlalpha2 (UniProt P0CY09) (assay: PBM E-score (8-mer binding enrichment) (E-score (-0.5 to 0.5)); higher = stronger / more preferred TF binding). Conditions: protein concentration: 200 nM; construct: GST-full length.
T1 sequence: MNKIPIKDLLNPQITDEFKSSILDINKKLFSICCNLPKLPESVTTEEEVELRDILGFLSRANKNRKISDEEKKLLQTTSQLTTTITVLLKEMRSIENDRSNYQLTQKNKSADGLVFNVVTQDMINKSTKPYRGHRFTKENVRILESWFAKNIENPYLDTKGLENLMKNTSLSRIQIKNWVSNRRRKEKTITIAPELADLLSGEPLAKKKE
Method: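 Universal 'all 10-mer' protein binding microarrays (Agilent AMADID 015681) probed with GST-tagged S. cerevisiae TFs (full-length or DBD) made by in vitro transcription/translation (PURExpress), about 100-200 nM. Bound TF was detected with fluorescent anti-GST. Each ungapped 8-mer (which stands for itself and its reverse complement) is scored by the PBM enrichment score (E-score), a modified Wilcoxon-Mann-Whitney statistic from -0.5 to +0.5, computed with the Universal PBM Analysis Suite. Scale: above 0.35 generally sequence-specific binding.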

In order of falling “PBM E-score” value:
1. TTACACAA  0.478
2. ACATGTAG  0.459
3. ACATGTAT  0.454
4. TACACGTA  0.428
5. CTACACAG  0.421
6. CCATGTAG  0.416
7. AACATGGG  0.415
8. ACATGTAC  0.412
9. AACACGTA  0.41
10. AACACAAC  0.409
11. GCATGTAC  0.408
12. AACATGGC  0.406
13. GCGTAAAC  0.404
14. AACACGTT  0.403
15. GCGTAAAA  0.4
16. CCATGTAC  0.398
17. CTACACAC  0.391
18. AACATGGT  0.384
19. AACACAGC  0.379
20. AACACGTC  0.377
21. GTACACAA  0.373
22. AACACAAT  0.373
23. CTACACAA  0.369
24. GTACACAC  0.357
25. ACATGTGC  0.352
26. AACACGTG  0.348
27. ACATTTAC  0.348
28. AACATGGA  0.346
29. ACATGTCG  0.343
30. CCATGTCG  0.336
31. AACACAAG  0.326
32. TAACACTA  0.316
33. ACATGTGG  0.312
34. ACATGTCT  0.305
35. GACACGTA  0.293
36. CACACGTG  0.289
37. AAATGTAT  0.277
38. CACACGTA  0.271
39. CACACAAC  0.27
40. TTACAAAA  0.266
41. CAAGTACA  0.266
42. GACACAAC  0.264
43. ACCACGTA  0.254
44. CACACAAG  0.248
45. AACACAGG  0.247
46. ACGATTTA  0.244
47. TCGTAAAA  0.237
48. TCACACAA  0.23
49. ACAAGCCT  0.227
50. GACATGGC  0.224
51. CACACAGC  0.201
52. GACACGTC  0.2
53. CCGTAAAC  0.199
54. CTACAGAG  0.184
55. GCGTAAGC  0.183
56. CTTCAATA  0.173
57. CACACGTC  0.166
58. GCACACAA  0.155
59. AGATGTAC  0.121
60. CCGTAAAA  0.12
61. GCATAAGC  0.119
62. ACACTGTA  0.116
63. AAGTGCTG  0.107
64. CGATGTAG  0.106
65. ATACGGCA  0.103
66. GCCTGTAC  0.101
67. AAGTATTG  0.0978
68. CTACACCC  0.0904
69. CTACAAAA  0.0813
70. ATGGTAGA  0.079
71. TAAGTGGA  0.0716
72. CTCTACAG  0.0676
73. TCGCTTAA  0.0673
74. CTGCGAAA  0.0491
75. CCATGTGC  0.0482
76. CGTTAGGA  0.0405
77. AATATGCT  0.0361
78. CCACACAC  0.0345
79. CACATGGC  0.0319
80. AAAACGTT  0.0264
81. AATGCCCA  0.0243
82. GCATGTCC  -0.0024
83. CCATGTCC  -0.00972
84. CCACACAA  -0.0216
85. CATCGACA  -0.0243
86. ACTCTATC  -0.0301
87. ATTCTGCA  -0.0444
88. CACATGGG  -0.0456
89. ACCATGGT  -0.0519
90. ATGGCATA  -0.0529
91. TCTAAGCA  -0.0643
92. CCCATTCG  -0.0725
93. ATCATGGG  -0.0934
94. ACTGCCTC  -0.0994
95. GACGCTCA  -0.111
96. CTATGGAC  -0.125
97. GAAGCGGC  -0.131
98. AAGGGCCT  -0.136
99. ACCATCGT  -0.151
100. TCCAAGCA  -0.164
101. ACCTAGTC  -0.177
102. AAATCCGG  -0.18
103. GCAGCTCA  -0.181
104. ACCGTAGT  -0.225
105. CAAAGGTC  -0.233
106. CGGGGCGC  -0.244
107. GAAGGACC  -0.245
108. TGCCACCA  -0.261
109. TCAGAAGA  -0.267
110. CGGTGCGC  -0.279
111. GGCCACCC  -0.351
